Experimental data reported in PubChem BioAssay (EPA / NIEHS).
Results filed as inconclusive are left out. The source made the active and inactive calls. Rule for the calls, unless noted: active = hit-call score of the fitted dose curve at least 0.9, where 1 is the maximum; inconclusive = response in the unintended direction; inactive = score below 0.9.

How the values were obtained:
[1] = molecular target: human RAR-related Orphan Receptor beta (RORb), RORB (gene 6096) (UniProt Q92753); assay: ATG_RORb_TRANS: Attagene TRANS-FACTORIAL HepG2 Assay for human RAR-related Orphan Receptor beta (RORb) (AID 2283010)
human RAR-related Orphan Receptor beta (RORb), RORB (gene 6096), sequence (Q92753 whole entry, looked up, the tested form may be a part): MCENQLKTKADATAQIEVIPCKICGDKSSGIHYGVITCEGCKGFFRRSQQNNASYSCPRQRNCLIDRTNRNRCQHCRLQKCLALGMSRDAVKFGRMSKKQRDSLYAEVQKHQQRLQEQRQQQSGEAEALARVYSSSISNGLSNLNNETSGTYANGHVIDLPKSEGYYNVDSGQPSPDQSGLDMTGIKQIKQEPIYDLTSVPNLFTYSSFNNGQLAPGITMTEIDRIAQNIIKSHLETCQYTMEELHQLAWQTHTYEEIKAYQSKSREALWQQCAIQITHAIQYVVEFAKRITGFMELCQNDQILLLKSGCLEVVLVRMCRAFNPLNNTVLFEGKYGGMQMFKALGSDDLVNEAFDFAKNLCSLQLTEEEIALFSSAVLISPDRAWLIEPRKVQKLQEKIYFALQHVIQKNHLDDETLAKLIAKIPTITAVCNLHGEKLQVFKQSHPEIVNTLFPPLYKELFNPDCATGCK
Method in brief: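 Read-out is reporter mRNA induction, quantified by RT-PCR with fluorescent capillary electrophoresis, 24 h post-dose in transiently transfected HepG2 expressing exogenous NR-Gal4 chimera. Activity fitted upward versus DMSO.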

[2] = molecular target: human RAR-related Orphan Receptor gamma (RORg), RORC (gene 6097) (UniProt P51449); assay: ATG_RORg_TRANS: Attagene TRANS-FACTORIAL HepG2 Assay for human RAR-related Orphan Receptor gamma (RORg) (AID 2283011)
human RAR-related Orphan Receptor gamma (RORg), RORC (gene 6097), sequence (P51449 whole entry, looked up, the tested form may be a part): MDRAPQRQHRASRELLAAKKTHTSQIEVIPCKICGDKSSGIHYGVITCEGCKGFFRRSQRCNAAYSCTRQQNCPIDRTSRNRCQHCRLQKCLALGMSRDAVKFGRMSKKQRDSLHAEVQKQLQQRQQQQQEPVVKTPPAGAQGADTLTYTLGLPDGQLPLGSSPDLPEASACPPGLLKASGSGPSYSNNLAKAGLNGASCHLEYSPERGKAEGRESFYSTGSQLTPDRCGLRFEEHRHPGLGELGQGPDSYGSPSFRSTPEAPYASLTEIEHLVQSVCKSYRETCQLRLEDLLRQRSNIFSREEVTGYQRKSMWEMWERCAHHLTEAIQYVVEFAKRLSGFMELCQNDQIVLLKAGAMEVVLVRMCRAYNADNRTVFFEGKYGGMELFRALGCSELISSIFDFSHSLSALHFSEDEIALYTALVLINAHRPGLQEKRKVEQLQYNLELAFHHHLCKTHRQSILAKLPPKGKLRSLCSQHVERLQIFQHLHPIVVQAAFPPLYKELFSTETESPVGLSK
Method in brief: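 Readout: reporter transcript induction (RT-PCR, fluorescent primer extension, capillary electrophoresis) after 24 h compound exposure of transiently transfected HepG2 cells carrying a RORg-Gal4 chimera and GAL4-UAS reporters; DMSO served as baseline, with increasing signal fitted.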

[3] = molecular target: human Thyroid Receptor alpha (THRa1), THRA (gene 7067) (UniProt P10827); assay: ATG_THRa1_TRANS: Attagene TRANS-FACTORIAL HepG2 Assay for human Thyroid Receptor alpha (THRa1) (AID 2283014)
human Thyroid Receptor alpha (THRa1), THRA (gene 7067), sequence (P10827 whole entry, looked up, the tested form may be a part): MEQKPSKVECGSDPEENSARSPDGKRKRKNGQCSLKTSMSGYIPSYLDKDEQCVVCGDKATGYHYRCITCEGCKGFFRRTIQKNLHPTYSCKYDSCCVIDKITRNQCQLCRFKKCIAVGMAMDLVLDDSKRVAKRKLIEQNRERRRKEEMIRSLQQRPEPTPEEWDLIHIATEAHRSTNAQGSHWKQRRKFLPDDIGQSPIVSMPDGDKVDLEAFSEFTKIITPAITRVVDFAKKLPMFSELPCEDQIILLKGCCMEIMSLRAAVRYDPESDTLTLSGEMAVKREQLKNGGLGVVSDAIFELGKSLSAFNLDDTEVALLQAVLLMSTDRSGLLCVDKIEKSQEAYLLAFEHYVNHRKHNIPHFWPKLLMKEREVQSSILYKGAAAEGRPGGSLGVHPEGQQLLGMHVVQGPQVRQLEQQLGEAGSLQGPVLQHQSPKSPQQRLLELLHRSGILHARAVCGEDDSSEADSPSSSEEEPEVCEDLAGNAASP
Method in brief: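 HepG2 cells transiently transfected with multiplexed GAL4-UAS reporter units for exogenous chimeric THRa1-Gal4; reporter mRNA measured 24 h after dosing by RT-PCR, 6-FAM labelling, HpaI digestion and capillary electrophoresis. Gain-of-signal fitted versus DMSO baseline.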

[4] = molecular target: human Vitamin D Receptor (VDR), VDR (gene 7421) (UniProt P11473); assay: ATG_VDR_TRANS: Attagene TRANS-FACTORIAL HepG2 Assay for human Vitamin D Receptor (VDR) (AID 2283022)
human Vitamin D Receptor (VDR), VDR (gene 7421), sequence (P11473 whole entry, looked up, the tested form may be a part): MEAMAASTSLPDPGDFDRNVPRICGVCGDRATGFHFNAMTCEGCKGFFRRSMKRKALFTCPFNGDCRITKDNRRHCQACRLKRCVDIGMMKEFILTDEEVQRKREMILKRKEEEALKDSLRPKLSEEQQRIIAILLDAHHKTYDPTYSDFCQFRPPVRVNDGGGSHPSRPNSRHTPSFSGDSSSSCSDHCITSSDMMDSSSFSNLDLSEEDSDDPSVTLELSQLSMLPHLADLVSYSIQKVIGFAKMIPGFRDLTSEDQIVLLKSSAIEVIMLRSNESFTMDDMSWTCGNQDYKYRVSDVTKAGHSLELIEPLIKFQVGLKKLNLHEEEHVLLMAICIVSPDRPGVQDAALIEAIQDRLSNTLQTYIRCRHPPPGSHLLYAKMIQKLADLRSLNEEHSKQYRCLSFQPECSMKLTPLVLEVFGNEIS
Method in brief: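 HepG2 cells were transiently transfected with multiple GAL4-UAS reporter units, so signal reflects exogenous chimeric receptor-Gal4 activity. After 24 h compound exposure, reporter mRNA was measured by RT-PCR, fluorescent labelling and capillary electrophoresis, fitted for gain of signal versus DMSO.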

[5] = molecular target: Retinoic acid receptor RXR-alpha (Homo sapiens) (UniProt P19793); assay: ATG_RXRa_TRANS: Attagene TRANS-FACTORIAL HepG2 Assay for human Retinoid X Receptor alpha (RXRa) (AID 2283012)
Retinoic acid receptor RXR-alpha (Homo sapiens), sequence (P19793 whole entry, looked up, the tested form may be a part): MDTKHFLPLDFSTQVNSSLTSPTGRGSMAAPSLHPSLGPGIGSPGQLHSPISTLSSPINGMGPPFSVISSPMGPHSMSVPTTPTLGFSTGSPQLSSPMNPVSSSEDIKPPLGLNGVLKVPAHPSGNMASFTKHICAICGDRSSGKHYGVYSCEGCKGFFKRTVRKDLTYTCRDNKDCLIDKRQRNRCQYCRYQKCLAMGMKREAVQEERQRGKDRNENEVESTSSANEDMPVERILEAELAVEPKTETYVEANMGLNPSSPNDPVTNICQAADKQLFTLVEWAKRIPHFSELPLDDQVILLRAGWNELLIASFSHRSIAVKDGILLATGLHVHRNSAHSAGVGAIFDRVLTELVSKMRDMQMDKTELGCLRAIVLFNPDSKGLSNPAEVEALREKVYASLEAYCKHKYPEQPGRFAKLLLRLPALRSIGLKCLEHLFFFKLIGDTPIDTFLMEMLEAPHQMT
Method in brief: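 TRANS format reporting activity of exogenous RXRa-Gal4 chimera in transiently transfected HepG2, 24 h exposure. Reporter transcripts quantified by RT-PCR with capillary electrophoresis, with gain of signal scored relative to DMSO.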

[6] = molecular target: human Retinoid X Receptor beta (RXRb), RXRB (gene 6257) (UniProt P28702); assay: ATG_RXRb_TRANS: Attagene TRANS-FACTORIAL HepG2 Assay for human Retinoid X Receptor beta (RXRb) (AID 2283013)
human Retinoid X Receptor beta (RXRb), RXRB (gene 6257), sequence (P28702 whole entry, looked up, the tested form may be a part): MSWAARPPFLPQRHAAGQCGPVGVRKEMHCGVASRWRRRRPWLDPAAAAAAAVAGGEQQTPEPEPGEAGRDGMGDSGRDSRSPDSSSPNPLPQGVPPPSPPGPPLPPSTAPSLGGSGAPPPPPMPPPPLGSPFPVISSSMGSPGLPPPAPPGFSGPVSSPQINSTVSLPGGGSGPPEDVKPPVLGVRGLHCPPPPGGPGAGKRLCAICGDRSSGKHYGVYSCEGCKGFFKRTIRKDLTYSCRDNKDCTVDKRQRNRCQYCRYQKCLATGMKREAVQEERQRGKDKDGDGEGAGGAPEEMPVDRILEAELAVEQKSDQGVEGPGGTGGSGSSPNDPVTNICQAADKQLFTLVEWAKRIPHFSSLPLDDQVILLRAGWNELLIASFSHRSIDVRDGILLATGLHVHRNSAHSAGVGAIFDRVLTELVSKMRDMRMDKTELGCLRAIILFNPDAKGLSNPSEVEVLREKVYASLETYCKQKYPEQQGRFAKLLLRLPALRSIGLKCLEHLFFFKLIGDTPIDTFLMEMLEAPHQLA
Method in brief: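 Readout is reporter transcript induction after 24 h dosing. It is measured by RT-PCR of total RNA followed by fluorescent capillary electrophoresis. HepG2 liver cells carry transfected multiple reporter units driven by an exogenous RXRb-Gal4 fusion; activity is relative to DMSO.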

[7] = read-out: E-selectin (Homo sapiens) (UniProt P16581); assay: BSK_3C_Eselectin: BioMAP Diversity Plus: 3C Assay for Eselectin Biomarker Activity (AID 2283015; active = hit-call score of the fitted dose curve at least 0.9, where 1 is the maximum; inactive = score below 0.9); conditions: primary human endothelial cells (HUVEC); actives raise or lower the signal
Method in brief: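 Primary human umbilical vein endothelial cells (3C system) were dosed with chemical and cell-surface E-selectin measured by ELISA 24 h later. Bidirectional curve fitting used DMSO as negative control and baseline.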

[8] = read-out: Interleukin-1 alpha (IL1a), IL1A (gene 3552); assay: BSK_BE3C_IL1a: BioMAP Diversity Plus: BE3C Assay for Interleukin-1 alpha (IL1a) Biomarker Activity (AID 2283016; active = hit-call score of the fitted dose curve at least 0.9, where 1 is the maximum; inactive = score below 0.9); conditions: primary human bronchial epithelial cells; actives raise or lower the signal
Method in brief: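 IL-1a measured by ELISA after 24 h treatment of human primary bronchial epithelial cells, with gain or loss of signal fitted versus DMSO. Parallel cultures stained with SRB gauge overt cytotoxicity.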

[9] = read-out: Monocyte Chemoattractant Protein-1 (MCP1), CCL2 (gene 6347); assay: BSK_3C_MCP1: BioMAP Diversity Plus: 3C Assay for Monocyte Chemoattractant Protein-1 (MCP1) Biomarker Activity (AID 2283017; active = hit-call score of the fitted dose curve at least 0.9, where 1 is the maximum; inactive = score below 0.9); conditions: primary human endothelial cells (HUVEC); actives raise or lower the signal
Method in brief: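 Primary human umbilical vein endothelial cells (3C system) were exposed to test chemical for 24 h, after which MCP-1 was quantified by ELISA. Activity was fitted bidirectionally against DMSO as negative control and baseline.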

[10] = read-out: Monocyte Chemoattractant Protein-1 (MCP1), CCL2 (gene 6347); assay: BSK_4H_MCP1: BioMAP Diversity Plus: 4H Assay for Monocyte Chemoattractant Protein-1 (MCP1) Biomarker Activity (AID 2283018; active = hit-call score of the fitted dose curve at least 0.9, where 1 is the maximum; inactive = score below 0.9); conditions: primary human endothelial cells (HUVEC); actives raise or lower the signal
Method in brief: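 ELISA of MCP-1 (CCL2) 24 h after chemical dosing of HUVEC in the BioMAP 4H system. Gain or loss versus DMSO fitted; parallel SRB staining (560 nm) tracked overt cytotoxicity.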

[11] = read-out: Human Leukocyte Antigen - DR isotype (HLADR), HLA-DRA (gene 3122); assay: BSK_3C_HLADR: BioMAP Diversity Plus: 3C Assay for Human Leukocyte Antigen - DR isotype (HLADR) Biomarker Activity (AID 2283019; active = hit-call score of the fitted dose curve at least 0.9, where 1 is the maximum; inactive = score below 0.9); conditions: primary human endothelial cells (HUVEC); actives raise or lower the signal
Method in brief: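 Primary human umbilical vein endothelial cells (3C system) were dosed with compound and cell-surface HLA-DR was quantified by ELISA at 24 h. Activity was fitted bidirectionally against DMSO as negative control and baseline.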

[12] = read-out: Interleukin-8 (IL8), CXCL8 (gene 3576); assay: BSK_3C_IL8: BioMAP Diversity Plus: 3C Assay for Interleukin-8 (IL8) Biomarker Activity (AID 2283020; active = hit-call score of the fitted dose curve at least 0.9, where 1 is the maximum; inactive = score below 0.9); conditions: primary human endothelial cells (HUVEC); actives raise or lower the signal
Method in brief: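 IL-8 was measured by ELISA in HUVEC cultures 24 h after chemical dosing, with gain or loss of signal fitted relative to DMSO. Parallel SRB total-protein staining tracked overt cytotoxicity.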

[13] = BSK_3C_SRB: Viability Assessment in the BioMAP Diversity Plus: 3C Assay (AID 2283023; active = hit-call score of the fitted dose curve at least 0.9, where 1 is the maximum; inactive = score below 0.9;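 note: fitted both ways against DMSO so a hit may be signal rise or drop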); conditions: primary human endothelial cells (HUVEC)
Method in brief: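 Primary human umbilical vein endothelial cells in the 3C system were read 24 h after compound dosing. Total protein was stained with 0.1% sulforhodamine B after 10% TCA fixation and read at 560 nm, with bidirectional fitting against DMSO as baseline.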

[14] = read-out: Pselectin, SELP (gene 6403); assay: BSK_4H_Pselectin: BioMAP Diversity Plus: 4H Assay for Pselectin Biomarker Activity (AID 2283026; active = hit-call score of the fitted dose curve at least 0.9, where 1 is the maximum; inactive = score below 0.9); conditions: primary human endothelial cells (HUVEC); actives raise or lower the signal
Method in brief: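 ELISA of surface P-selectin on HUVEC, 24 h after dosing, with parallel SRB staining (0.1% after 10% TCA fixation, 560 nm) for overt cytotoxicity. Activity fitted in both directions relative to DMSO.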

[15] = BSK_BE3C_SRB: Viability Assessment in the BioMAP Diversity Plus: BE3C Assay (AID 2283028; active = hit-call score of the fitted dose curve at least 0.9, where 1 is the maximum; inactive = score below 0.9); conditions: primary human bronchial epithelial cells
Method in brief: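 Human primary bronchial epithelial cells were exposed to test chemicals for 24 h. Total protein in parallel cultures was then measured by staining with 0.1% sulforhodamine B after 10% TCA fixation, with absorbance read at 560 nm. Activity was fitted bidirectionally against DMSO.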

[16] = read-out: Thrombomodulin, THBD (gene 7056); assay: BSK_3C_Thrombomodulin: BioMAP Diversity Plus: 3C Assay for Thrombomodulin Biomarker Activity (AID 2283029; active = hit-call score of the fitted dose curve at least 0.9, where 1 is the maximum; inactive = score below 0.9); conditions: primary human endothelial cells (HUVEC); actives raise or lower the signal
Method in brief: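 ELISA measurement of thrombomodulin on HUVEC surface 24 h after chemical dosing; activity fitted in both directions relative to DMSO vehicle.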

[17] = read-out: Urokinase-type plasminogen activator receptor (uPAR), PLAUR (gene 5329); assay: BSK_4H_uPAR: BioMAP Diversity Plus: 4H Assay for Urokinase-type plasminogen activator receptor (uPAR) Biomarker Activity (AID 2283030; active = hit-call score of the fitted dose curve at least 0.9, where 1 is the maximum; inactive = score below 0.9); conditions: primary human endothelial cells (HUVEC); actives raise or lower the signal
Method in brief: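 Primary human umbilical vein endothelial cells were exposed to chemical for 24 h before cell-surface uPAR was quantified by ELISA. Activity was fitted bidirectionally against the DMSO negative control baseline.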

[18] = read-out: Monokine induced gamma interferon (MIG), CXCL9 (gene 4283); assay: BSK_3C_MIG: BioMAP Diversity Plus: 3C Assay for Monokine induced gamma interferon (MIG) Biomarker Activity (AID 2283021; active = hit-call score of the fitted dose curve at least 0.9, where 1 is the maximum; inactive = score below 0.9); conditions: primary human endothelial cells (HUVEC); actives raise or lower the signal
Method in brief: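 ELISA measurement of MIG in human umbilical vein endothelial cells 24 h after treatment. Cytotoxicity tracked by SRB staining in parallel cultures; gain or loss of signal fitted relative to DMSO.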

[19] = BSK_4H_SRB: Viability Assessment in the BioMAP Diversity Plus: 4H Assay (AID 2283027; active = hit-call score of the fitted dose curve at least 0.9, where 1 is the maximum; inactive = score below 0.9;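 note: cells exposed to compound for 24 h before staining; curves fitted both ways versus DMSO so AC50 may be loss or gain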); conditions: primary human endothelial cells (HUVEC)
Method in brief: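 HUVEC, 24 h post-dose; 10% TCA fix, 0.1% SRB stain, A560 nm. Total protein = overt cytotoxicity, parallel to biomarker read. Bidirectional fit vs DMSO baseline.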

Measured: AC50

E-selectin (Homo sapiens), sequence (P16581 whole entry, looked up): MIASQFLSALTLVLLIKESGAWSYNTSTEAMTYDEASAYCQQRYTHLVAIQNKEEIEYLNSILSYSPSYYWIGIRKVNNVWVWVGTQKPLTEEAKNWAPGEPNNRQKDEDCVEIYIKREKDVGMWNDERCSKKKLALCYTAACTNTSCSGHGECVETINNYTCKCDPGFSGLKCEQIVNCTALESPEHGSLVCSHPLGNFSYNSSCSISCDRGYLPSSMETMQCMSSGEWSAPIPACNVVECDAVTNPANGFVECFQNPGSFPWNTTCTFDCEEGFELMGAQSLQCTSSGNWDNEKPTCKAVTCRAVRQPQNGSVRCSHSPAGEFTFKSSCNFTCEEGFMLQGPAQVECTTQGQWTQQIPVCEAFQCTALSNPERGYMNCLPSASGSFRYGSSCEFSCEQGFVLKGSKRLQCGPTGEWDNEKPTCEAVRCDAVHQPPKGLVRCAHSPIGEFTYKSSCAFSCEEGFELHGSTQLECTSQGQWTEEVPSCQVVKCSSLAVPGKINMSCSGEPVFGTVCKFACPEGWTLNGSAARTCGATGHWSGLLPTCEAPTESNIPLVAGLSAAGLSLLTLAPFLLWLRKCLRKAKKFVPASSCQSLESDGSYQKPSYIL

CCCCOCC(C)OCC(C)O (configuration not stated)
inactive: [1] | [2] | [3] | [4]

CCCCC1CCCCC(=O)O1 (configuration not stated)
inactive: [1] | [5]

CC(=O)c1ccc2ccccc2c1
inactive: [1] | [2] | [5] | [6] | [3]

CCC(C)C1CCCCC1=O (configuration not stated)
inactive: [1] | [2] | [5] | [6] | [3]

N=C1N=C(N)c2ccccc21
inactive: [1] | [2] | [5] | [6] | [3]

NC(=O)c1c(Cl)cccc1Cl
not listed: [4] | [6] | [18] | [19]
inactive: all other assays above

NS(=O)(=O)c1cc(C(=O)O)c(NCc2ccco2)cc1Cl
inactive: [1] | [2] | [3] | [4]

CCCCCCCCSCc1cc(C)c(O)c(CSCCCCCCCC)c1
inactive: [1] | [2] | [5] | [6] | [3] | [4]

CC(=O)c1ccc(O)cc1
inactive: [1] | [2] | [5] | [6] | [3] | [4]

COC(=O)c1cccc(C(=O)OC)c1
inactive: [1] | [2] | [6]

COc1ccc(C(C)=O)cc1
inactive: [1] | [2] | [5] | [3]

CCOCC(C)O (configuration not stated)
inactive: [1] | [2]

CNC(=C[N+](=O)[O-])NCCSCc1ccc(CN(C)C)o1
inactive: [1] | [2] | [5]

O=C(O)CS
inactive: [1]

FC(F)(F)c1ccc(Cl)c(Cl)c1
inactive: [1] | [5]

[Cu+]
inactive: [1] | [2] | [5] | [3]

NNC(=O)OCc1ccccc1
inactive: [1] | [2] | [5] | [6] | [3] | [4]

Cc1cc(N)n(-c2ccccc2)n1
inactive: [1] | [2] | [6] | [3] | [4]

CC(=O)Nc1cc(S(=O)(=O)O)cc2cc(S(=O)(=O)O)c(N=Nc3ccccc3)c(O)c12
inactive: [1] | [2] | [5] | [6] | [3] | [4]

CC(=O)CC(=O)N(C)C
inactive: [1] | [2] | [5] | [3] | [4]

CCOc1ccc(NC(C)=O)cc1
inactive: [1] | [2] | [5] | [3]

Nc1cc([N+](=O)[O-])ccc1C(=O)O
inactive: [1] | [2] | [5] | [4]

Cc1cc(O)c(C)c(C)c1O
inactive: [1] | [2] | [5] | [6]

CC(O)CNCC(C)O (configuration not stated)
inactive: [1] | [2] | [5] | [6]

CC/C=C\CCOC(C)OCC (configuration not stated)
inactive: [1] | [5]

Nc1ccc(N)c([N+](=O)[O-])c1
active: [7] 13.6 µM
not listed: [4] | [18] | [19]
inactive: all other assays above

O=Cc1ccccc1O
inactive: [1] | [2] | [5] | [6] | [3] | [4]

C#C[C@]1(O)CC[C@H]2[C@@H]3CCc4cc(O)ccc4[C@H]3CC[C@@]21C
active: [7] 5.36 µM | [9] 7.15 µM | [11] 6.67 µM | [12] 5.33 µM | [13] 6.09 µM | [19] 3.99 µM | [17] 3.93 µM
not listed: [4]
inactive: all other assays above

C=C(C)C(=O)OCCC[Si](OC)(OC)OC
inactive: [1] | [2] | [5] | [3]

CCOC(=O)C(=O)OCC
inactive: [1]

C[C@H](CCC(=O)O)[C@H]1CC[C@H]2[C@@H]3CC[C@@H]4C[C@H](O)CC[C@]4(C)[C@H]3CC[C@]12C
inactive: [1] | [2] | [5]

CC(O)CN (configuration not stated)
inactive: [1] | [5]

c1ccc2c(c1)-c1ccc3ccc4cccc5cc-2c1c3c45
active: [7] 0.575 µM | [11] 0.621 µM | [17] 10 µM
not listed: [5] | [18] | [19]
inactive: all other assays above
